The list is not random: actives were taken first. Their share in the collection is about 4.1%.
hcDAF12 agonist – H. contortus DAF-12 nuclear receptor activators, primary screen, cell-based, luminescence, HEK293, lit1-tk-luc reporter. 370,000 compounds, 1.4% hits. AID 652067, 2013. HEK293 hcDAF-12 lit1-tk-luc reporter; 0% DMSO, 100% Δ7-dafachronic acid. activation, % at 6.8 µM;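 active means activation above the mean of all tested compounds plus 3 SD, cut at about 5.5% in these data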
hgDAF-12 ag – H. glycines DAF-12 receptor agonists, primary screen, cell-based, luminescence, HEK293, GAL4 fusion, UAS-luciferase; HEK293 GAL4-hgDAF12 UAS-luciferase reporter, agonist luminescence; normalized to butyrate control; activation, % at 6.8 µM; 370,000 compounds, 1.8% hits; AID 687014, 2013;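 active means activation above a cutoff set at the mean of all screened compounds plus 3 SD, cut at about 10% in these data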
ssDAF-12 act – S. stercoralis DAF-12 nuclear receptor activators, primary screen, cell-based, luminescence, HEK293, GRIP1 co-expression, lit1-tk-luc; activation, % at 6.8 µM; 370,000 compounds, 1% hits; Nuclear hormone receptor DAF-12 (Strongyloides stercoralis); HEK293 ssDAF-12/GRIP1 lit1-tk-luc reporter; % of 3 µM dafachronic acid response;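 active means activation above the mean over all tested compounds plus 3 SD, cut at about 0.9% in these data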
DAX1 inh-1 – DAX1 (NR0B1) inhibitors on StAR promoter, primary screen, cell-based, luminescence, SF-1 (NR5A1), full-length DAX-1; HEK293T StAR-luciferase reporter, SF-1/DAX-1 repression relief; inhibition, % at 6.8 µM; 370,000 compounds, 1.1% hits;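 active means inhibition above the mean over all tested compounds plus 3 SD, cut at about 3.6% in these data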;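 further: higher inhibition means more luminescence from relief of DAX-1 repression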
DAX1 inh-2 – DAX1 (NR0B1) inhibitors, primary screen, cell-based, HEK293, Gal4-DAX1, luciferase luminescence; Nuclear receptor subfamily 0 group B member 1 (Homo sapiens), P51843; HEK293 Gal4-DAX1 luciferase reporter; inhibition, % at 6.75 µM; 340,000 compounds, 0.99% hits;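 active means inhibition above the mean over all tested compounds plus 3 SD, cut at about 4.2% in these data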;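 further: inhibition shows as a rise in luminescence from relieved DAX1 repression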
DAX1 conf – DAX1 (NR0B1) inhibitors relieving SF-1 repression, confirmation, cell-based, luminescence, HEK293T, full-length DAX-1, SF-1 activated StAR promoter | shares compounds with DAX1 inh-1 | HEK293T StAR-promoter luciferase reporter, SF-1/DAX-1 repression | inhibition, % at 6.8 µM | 2,400 compounds, 87% hits | AID 652134, 2013;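 active means inhibition above the average of every tested compound plus 3 SD, cut at about 3.8% in these data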
SF1 mutant ctr – StAR reporter signal changes without DAX1, counter-screen for DAX1 inhibitor project, cell-based, luminescence, AF-2 mutant SF-1, transactivation | HEK293 StAR-luciferase, SF-1 AF2 mutant | shares compounds with DAX1 inh-1 | inhibition, % at 6.8 µM | 2,400 compounds, 78% hits;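 active means inhibition above the mean of all tested compounds plus 3 SD, cut at about 3% in these data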
LXRb hcDAF ctr – LXR agonists, Gal4 luciferase reporter, confirmation, counter-screen for hcDAF-12 agonist project, cell-based, luminescence, HEK293, H. contortus campaign. 3,400 tested, under 10 active. HEK293 Gal4-LXR tk-luc reporter, 24 h; normalized: DMSO 0%, positive control 100%. activation, % at 6.8 µM. AID 743027, 2013. shares compounds with hcDAF12 agonist;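 active means mean percent activation of the reporter above a cutoff set as the average over tested compounds plus their standard deviation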
Target sequence (P55055 whole entry, looked up, the tested form may be a part): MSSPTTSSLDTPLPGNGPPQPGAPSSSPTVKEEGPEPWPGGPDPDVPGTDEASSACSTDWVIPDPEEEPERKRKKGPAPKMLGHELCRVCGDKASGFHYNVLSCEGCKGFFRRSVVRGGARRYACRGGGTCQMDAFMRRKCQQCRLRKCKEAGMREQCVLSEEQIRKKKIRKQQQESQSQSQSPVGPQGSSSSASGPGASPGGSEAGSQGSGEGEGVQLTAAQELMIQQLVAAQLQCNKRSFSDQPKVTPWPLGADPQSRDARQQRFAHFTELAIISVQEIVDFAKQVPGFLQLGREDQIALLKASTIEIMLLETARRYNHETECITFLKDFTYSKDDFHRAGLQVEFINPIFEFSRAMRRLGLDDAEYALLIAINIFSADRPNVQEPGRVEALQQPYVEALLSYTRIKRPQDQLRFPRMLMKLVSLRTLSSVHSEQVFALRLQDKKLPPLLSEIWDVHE
hcDAF12 ag – H. contortus DAF-12 receptor agonists, confirmation, cell-based, luminescence, HEK293, lit1-tk-luc, triplicate; shares compounds with hcDAF12 agonist; HEK293 hcDAF-12 lit1-tk-luc reporter; % of Δ7-dafachronic acid response; activation, % at 6.8 µM; 3,400 compounds, 61% hits; AID 743032, 2013;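 active means mean activation across triplicate tests above the threshold derived from the earlier primary screen, cut at about 5.5% in these data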
Large screens that a line does not name were inactive (follow-up assays come after a bar, where shown).

O=C1N(c2ccccc2)CC2CC(c3ccccc3)N3CCCC123 (stereo not drawn)	none (no result: DAX1 inh-2)
CCc1ccc(NC(=O)Nc2ccon2)cc1	DAX1 inh-1 4.6 | DAX1 conf 5.6 | SF1 mutant ctr 5.4
COc1ccc(C(=O)C2(C(=O)NC3CCCC3)CC(c3ccccc3C(F)(F)F)=NO2)cc1 (stereo not drawn)	none (no result: DAX1 inh-2)
CC(C)(C)c1ccc(-c2nnc(SCC(=O)Nc3ccccc3-c3ccccc3)n2Cc2ccco2)cc1	none (no result: DAX1 inh-2)
O=c1cc(-c2ccccc2)oc2ccc3ccccc3c12	hcDAF12 agonist 8.7, DAX1 inh-1 4.6 | DAX1 conf inactive | SF1 mutant ctr inactive | LXRb hcDAF ctr inactive | hcDAF12 ag 9.8
Cc1cccc(N(C)S(=O)(=O)c2ccc(-c3cnc(C4CC4)o3)cc2)c1	DAX1 inh-1 7.6 | DAX1 conf 15 | SF1 mutant ctr inactive
C[C@@H]1OC(C2CCCCC2)N(C)[C@H]2C[C@H]3c4[nH]c5cccc(-c6ccccc6)c5c4CCN3C(=O)[C@@H]12 (stereo partly drawn)	none (no result: DAX1 inh-2)
Cc1ccc(C(=O)Nc2ccc3c(c2)OCO3)cc1	hcDAF12 agonist 20, hgDAF-12 ag 13, ssDAF-12 act 3.3, DAX1 inh-1 5.6 | DAX1 conf 11 | SF1 mutant ctr 6.0 | LXRb hcDAF ctr inactive | hcDAF12 ag 14
CC(C)Oc1ccc(C(=O)Nc2nnc(SCC(=O)N3CCOCC3)s2)cc1	hgDAF-12 ag 11, DAX1 inh-1 5.2 | DAX1 conf 8.7 | SF1 mutant ctr inactive
Cc1ccc(SCCNC(=O)c2ccccc2F)cc1	none
COc1ccc(-c2cnc3c(NC=O)cc(-c4ccccc4OC)cn23)cc1OC	DAX1 inh-1 10.9 (no result: DAX1 inh-2) | DAX1 conf 29.8 | SF1 mutant ctr inactive
COC(=O)C1=C(C)N(C)C(=NCc2cccc(C(F)(F)F)c2)NC1c1ccc(F)cc1 (stereo not drawn)	none (no result: DAX1 inh-2)
CCOc1ccccc1NC(=O)C(OC(=O)C1CC1)c1ccccc1 (stereo not drawn)	none
CN1[C@@H](Cc2ccccc2)COc2cc(F)ccc2S1(=O)=O	none (no result: DAX1 inh-2)
CN1CCCC(OC(=O)c2ccc3c(c2)OCCO3)C1 (stereo not drawn)	DAX1 inh-1 5.4 | DAX1 conf 6.4 | SF1 mutant ctr 3.2
Clc1ccc(OCc2nc(-c3ccncc3)no2)c(Br)c1	hcDAF12 agonist 8.3, hgDAF-12 ag 13, ssDAF-12 act 1.2, DAX1 inh-1 5.9 | DAX1 conf 12 | SF1 mutant ctr 8.5 | LXRb hcDAF ctr inactive | hcDAF12 ag 6.2
COc1c(C(=O)Nc2nnc(C3CC3)s2)csc1Cl	hcDAF12 agonist 8.1, ssDAF-12 act 2.1, DAX1 inh-1 7.0 | DAX1 conf 6.2 | SF1 mutant ctr 9.1 | LXRb hcDAF ctr inactive | hcDAF12 ag 9.5
COCCCNC(=O)C[C@@H]1C[C@@]2(C(=O)OC)CCCCC=C2N(Cc2ccc3c(c2)OCO3)C1=O	none (no result: DAX1 inh-2)
O=C(O)c1ccc(N/N=C/c2cccc(F)c2)cc1	hcDAF12 agonist 7.1, hgDAF-12 ag 21, ssDAF-12 act 1.2, DAX1 inh-1 6.3 | DAX1 conf 15 | SF1 mutant ctr 8.3 | LXRb hcDAF ctr inactive | hcDAF12 ag 10.0
O=C(COc1ccc(Cl)cc1Cl)Nc1ccc(Cl)cn1	hcDAF12 agonist 8.8, hgDAF-12 ag 11, DAX1 inh-1 6.2 | DAX1 conf 8.3 | SF1 mutant ctr 3.5 | LXRb hcDAF ctr inactive | hcDAF12 ag 8.1
Cc1ccc(S(=O)(=O)N2CC(CO)=CCC2c2ccccc2)cc1 (stereo not drawn)	none (no result: DAX1 inh-2)
O=C(/C=C(\Nc1ccccc1)c1ccccc1)c1ccccc1	none (no result: DAX1 inh-2)
O=C(O)c1ccc(N/N=C/C(Br)=C/c2ccccc2)cc1	hcDAF12 agonist 8.1, hgDAF-12 ag 22, DAX1 inh-1 5.2 | DAX1 conf 13 | SF1 mutant ctr 4.2 | LXRb hcDAF ctr inactive | hcDAF12 ag 13
CC(C)c1ccc(NC(=O)c2ccc3snnc3c2)cc1	hgDAF-12 ag 12, DAX1 inh-1 5.0 | DAX1 conf inactive | SF1 mutant ctr inactive
Cc1[nH]c2ccc(C(=O)N3CCCCC3)cc2c1C	hgDAF-12 ag 11, DAX1 inh-1 6.3 | DAX1 conf 9.5 | SF1 mutant ctr 3.6
Cc1[nH]c2ccccc2c1/C=N/Nc1nc(N2CCCCC2)nc(N2CCCCC2)n1	none
COC(=O)C[C@H]1CC[C@H](NS(=O)(=O)c2cn(C)cn2)[C@@H](CO)O1	none (no result: DAX1 inh-2)
CCn1ccc(C(=O)NC2=NCCS2)n1	none
Cc1nc2cc(NC(=O)N3c4ccccc4CC3C)ccc2n1C (stereo not drawn)	hcDAF12 agonist 6.9, ssDAF-12 act 1.3, DAX1 inh-1 6.0 | DAX1 conf 18 | SF1 mutant ctr 7.7 | LXRb hcDAF ctr inactive | hcDAF12 ag 8.2
OCCN1CCN(c2ncnc3c2ncn3[C@H]2CN(Cc3cccnc3)C[C@@H](CO)O2)CC1	none (no result: DAX1 inh-2)
CSCC(=O)N1CCc2ccc(NC(=O)c3ccccc3Cl)cc2C1	none
